Assay [1] deals with Protein kinase C gamma type (Homo sapiens) (UniProt P05129). The note with it: at 1 µM.
Assay [2] addresses T1, Protein kinase C iota type (Homo sapiens) (UniProt P41743).
T1 sequence (whole entry): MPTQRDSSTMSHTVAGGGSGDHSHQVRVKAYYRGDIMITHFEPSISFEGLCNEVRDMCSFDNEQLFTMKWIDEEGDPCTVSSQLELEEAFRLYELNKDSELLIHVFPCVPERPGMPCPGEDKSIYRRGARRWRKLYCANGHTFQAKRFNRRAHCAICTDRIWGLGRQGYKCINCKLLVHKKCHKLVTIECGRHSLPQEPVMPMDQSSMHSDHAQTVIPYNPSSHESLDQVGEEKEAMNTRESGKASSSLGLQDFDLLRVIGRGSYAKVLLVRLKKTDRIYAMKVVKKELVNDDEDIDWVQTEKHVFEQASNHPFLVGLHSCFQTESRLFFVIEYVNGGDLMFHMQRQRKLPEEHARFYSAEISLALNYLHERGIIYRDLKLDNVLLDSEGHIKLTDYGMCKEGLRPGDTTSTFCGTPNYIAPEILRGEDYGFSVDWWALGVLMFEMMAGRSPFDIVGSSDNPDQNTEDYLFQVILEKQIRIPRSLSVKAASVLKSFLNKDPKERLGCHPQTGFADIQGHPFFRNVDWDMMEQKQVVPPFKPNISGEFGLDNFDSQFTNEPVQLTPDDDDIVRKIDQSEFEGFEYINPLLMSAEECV
The note with it: at 0.1 µM.

The target of assay [3] is T1, Protein kinase C iota type (Homo sapiens). The note with it: at 1 µM.
The target in assay [4] is Protein kinase C theta type (Homo sapiens) (UniProt Q04759). Conditions: at 0.1 µM.
Chain of Protein kinase C theta type (Homo sapiens) (Q04759 whole entry, looked up): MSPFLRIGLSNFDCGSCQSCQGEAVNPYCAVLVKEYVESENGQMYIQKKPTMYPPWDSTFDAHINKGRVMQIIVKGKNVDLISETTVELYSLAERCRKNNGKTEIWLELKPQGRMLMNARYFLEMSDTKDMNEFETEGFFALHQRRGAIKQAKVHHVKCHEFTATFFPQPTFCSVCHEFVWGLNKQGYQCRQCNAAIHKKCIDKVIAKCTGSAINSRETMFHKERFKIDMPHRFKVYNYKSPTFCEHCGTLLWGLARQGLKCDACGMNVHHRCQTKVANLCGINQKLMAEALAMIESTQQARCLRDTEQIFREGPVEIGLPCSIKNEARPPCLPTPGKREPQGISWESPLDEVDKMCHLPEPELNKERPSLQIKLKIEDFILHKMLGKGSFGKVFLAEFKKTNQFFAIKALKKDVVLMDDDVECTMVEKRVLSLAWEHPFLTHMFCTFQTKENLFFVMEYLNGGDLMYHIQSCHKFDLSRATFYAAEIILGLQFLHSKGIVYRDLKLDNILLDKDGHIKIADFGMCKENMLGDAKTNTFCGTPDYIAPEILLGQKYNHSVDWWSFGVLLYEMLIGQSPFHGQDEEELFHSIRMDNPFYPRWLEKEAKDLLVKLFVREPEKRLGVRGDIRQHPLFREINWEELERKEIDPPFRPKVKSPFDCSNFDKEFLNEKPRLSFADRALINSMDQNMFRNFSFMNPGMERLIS
Assay [5] has the same target. The note with it: at 1 µM.
Assay [6] deals with Protein kinase C beta type (Homo sapiens) (UniProt P05771). The note with it: at 0.1 µM.
Chain of Protein kinase C beta type (Homo sapiens) (P05771 2-671 limits assumed): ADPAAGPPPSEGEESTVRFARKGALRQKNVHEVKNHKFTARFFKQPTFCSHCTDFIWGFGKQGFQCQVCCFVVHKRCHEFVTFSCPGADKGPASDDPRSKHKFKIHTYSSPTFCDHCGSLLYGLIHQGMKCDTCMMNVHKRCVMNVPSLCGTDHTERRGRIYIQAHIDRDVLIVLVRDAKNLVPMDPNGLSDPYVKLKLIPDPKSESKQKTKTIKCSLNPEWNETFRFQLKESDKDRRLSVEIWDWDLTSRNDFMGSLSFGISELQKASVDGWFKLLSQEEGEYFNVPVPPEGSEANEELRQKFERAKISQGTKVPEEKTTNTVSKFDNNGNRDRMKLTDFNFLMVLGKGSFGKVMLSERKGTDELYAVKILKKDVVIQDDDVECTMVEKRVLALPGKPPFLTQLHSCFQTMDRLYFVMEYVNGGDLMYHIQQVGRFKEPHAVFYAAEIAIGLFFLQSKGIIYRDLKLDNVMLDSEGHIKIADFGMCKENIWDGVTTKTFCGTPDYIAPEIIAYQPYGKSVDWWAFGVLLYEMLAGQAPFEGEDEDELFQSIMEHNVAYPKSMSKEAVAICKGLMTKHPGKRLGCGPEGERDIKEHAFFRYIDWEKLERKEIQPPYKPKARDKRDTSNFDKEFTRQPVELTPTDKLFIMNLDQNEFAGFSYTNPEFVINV
The target is the same in assay [7]. Conditions: at 1 µM.
The target of assay [8] is T2, Serine/threonine-protein kinase D1 (Homo sapiens) (UniProt Q15139).
T2 sequence (whole entry): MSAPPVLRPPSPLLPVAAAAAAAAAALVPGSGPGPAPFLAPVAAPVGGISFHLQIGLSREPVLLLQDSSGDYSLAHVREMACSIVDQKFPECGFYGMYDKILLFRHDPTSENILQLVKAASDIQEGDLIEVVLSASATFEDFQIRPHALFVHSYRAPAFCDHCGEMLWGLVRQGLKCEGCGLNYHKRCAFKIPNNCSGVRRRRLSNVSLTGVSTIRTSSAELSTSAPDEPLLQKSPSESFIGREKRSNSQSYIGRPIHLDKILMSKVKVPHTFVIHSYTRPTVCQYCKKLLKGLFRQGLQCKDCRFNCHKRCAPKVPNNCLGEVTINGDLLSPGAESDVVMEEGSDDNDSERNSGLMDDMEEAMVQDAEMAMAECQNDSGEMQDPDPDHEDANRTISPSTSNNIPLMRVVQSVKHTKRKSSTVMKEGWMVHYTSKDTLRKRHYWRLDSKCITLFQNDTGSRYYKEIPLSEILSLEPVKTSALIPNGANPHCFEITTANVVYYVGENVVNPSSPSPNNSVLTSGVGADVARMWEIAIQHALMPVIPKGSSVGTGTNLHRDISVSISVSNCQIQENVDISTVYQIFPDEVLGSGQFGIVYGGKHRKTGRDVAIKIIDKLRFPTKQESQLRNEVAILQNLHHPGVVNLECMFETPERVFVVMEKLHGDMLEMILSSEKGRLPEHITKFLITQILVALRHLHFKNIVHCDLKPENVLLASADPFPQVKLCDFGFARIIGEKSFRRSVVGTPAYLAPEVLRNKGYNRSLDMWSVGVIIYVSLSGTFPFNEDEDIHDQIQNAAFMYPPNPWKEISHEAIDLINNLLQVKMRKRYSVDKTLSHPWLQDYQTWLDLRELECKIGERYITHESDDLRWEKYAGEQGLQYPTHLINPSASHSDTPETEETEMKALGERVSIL
The note with it: at 0.1 µM.

For assay [9], the target named is T2, Serine/threonine-protein kinase D1 (Homo sapiens). The note with it: at 1 µM.
Assay [10] concerns the target T3, Serine/threonine-protein kinase D2 (Homo sapiens) (UniProt Q9BZL6).
T3 sequence (whole entry): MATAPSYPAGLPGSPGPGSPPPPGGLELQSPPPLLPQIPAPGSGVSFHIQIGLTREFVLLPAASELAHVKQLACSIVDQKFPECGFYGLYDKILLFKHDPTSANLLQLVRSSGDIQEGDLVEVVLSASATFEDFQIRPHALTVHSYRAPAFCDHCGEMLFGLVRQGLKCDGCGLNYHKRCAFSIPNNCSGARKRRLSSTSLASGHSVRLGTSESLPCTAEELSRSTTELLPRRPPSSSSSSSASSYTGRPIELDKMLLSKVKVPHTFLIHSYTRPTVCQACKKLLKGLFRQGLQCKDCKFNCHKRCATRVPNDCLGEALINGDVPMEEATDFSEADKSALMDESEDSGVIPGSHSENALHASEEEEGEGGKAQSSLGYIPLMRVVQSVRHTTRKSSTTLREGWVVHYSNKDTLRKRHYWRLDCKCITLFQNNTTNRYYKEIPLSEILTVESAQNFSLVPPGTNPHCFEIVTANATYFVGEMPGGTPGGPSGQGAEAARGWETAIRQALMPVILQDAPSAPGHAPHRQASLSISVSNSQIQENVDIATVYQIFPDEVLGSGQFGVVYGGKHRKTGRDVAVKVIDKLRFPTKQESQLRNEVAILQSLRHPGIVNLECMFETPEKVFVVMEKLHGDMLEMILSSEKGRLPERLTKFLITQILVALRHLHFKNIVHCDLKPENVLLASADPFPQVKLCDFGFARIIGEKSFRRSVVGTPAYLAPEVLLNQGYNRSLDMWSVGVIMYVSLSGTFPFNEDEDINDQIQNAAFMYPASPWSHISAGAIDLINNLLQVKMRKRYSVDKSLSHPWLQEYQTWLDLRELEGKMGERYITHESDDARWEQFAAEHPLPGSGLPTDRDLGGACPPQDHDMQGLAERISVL
Conditions: at 0.1 µM.

Assay [11] concerns the target T3, Serine/threonine-protein kinase D2 (Homo sapiens). Conditions: at 1 µM.
For assay [12], the target named is T4, Serine/threonine-protein kinase D3 (Homo sapiens) (UniProt O94806).
T4 sequence (whole entry): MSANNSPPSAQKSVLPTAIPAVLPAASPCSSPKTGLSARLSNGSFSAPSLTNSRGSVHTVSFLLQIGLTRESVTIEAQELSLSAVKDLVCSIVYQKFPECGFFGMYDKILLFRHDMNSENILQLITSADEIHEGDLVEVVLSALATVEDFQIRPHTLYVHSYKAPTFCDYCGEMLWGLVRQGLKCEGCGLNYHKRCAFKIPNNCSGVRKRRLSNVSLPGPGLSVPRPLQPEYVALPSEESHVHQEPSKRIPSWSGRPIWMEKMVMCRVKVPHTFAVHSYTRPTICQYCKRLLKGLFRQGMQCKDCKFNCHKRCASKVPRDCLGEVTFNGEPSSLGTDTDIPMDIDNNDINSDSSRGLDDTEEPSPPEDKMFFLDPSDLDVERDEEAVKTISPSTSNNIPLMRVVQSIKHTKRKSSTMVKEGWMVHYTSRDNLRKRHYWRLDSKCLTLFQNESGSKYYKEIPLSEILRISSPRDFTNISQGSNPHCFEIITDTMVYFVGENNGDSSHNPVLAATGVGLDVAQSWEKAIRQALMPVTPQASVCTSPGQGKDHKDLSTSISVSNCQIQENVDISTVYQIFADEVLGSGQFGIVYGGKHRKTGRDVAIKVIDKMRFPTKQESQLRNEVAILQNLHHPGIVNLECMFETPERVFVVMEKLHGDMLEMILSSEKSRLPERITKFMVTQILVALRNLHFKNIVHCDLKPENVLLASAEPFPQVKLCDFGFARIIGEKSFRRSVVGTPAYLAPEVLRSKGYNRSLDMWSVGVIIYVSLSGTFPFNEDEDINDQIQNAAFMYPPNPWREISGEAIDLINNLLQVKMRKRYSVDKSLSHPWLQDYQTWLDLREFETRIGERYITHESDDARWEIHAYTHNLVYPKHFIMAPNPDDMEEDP
The note with it: at 0.1 µM.

For assay [13], the target named is T4, Serine/threonine-protein kinase D3 (Homo sapiens). Conditions: at 1 µM.
Assay [14] deals with T5, cGMP-dependent protein kinase 1 (Homo sapiens) (UniProt Q13976).
T5 sequence (whole entry): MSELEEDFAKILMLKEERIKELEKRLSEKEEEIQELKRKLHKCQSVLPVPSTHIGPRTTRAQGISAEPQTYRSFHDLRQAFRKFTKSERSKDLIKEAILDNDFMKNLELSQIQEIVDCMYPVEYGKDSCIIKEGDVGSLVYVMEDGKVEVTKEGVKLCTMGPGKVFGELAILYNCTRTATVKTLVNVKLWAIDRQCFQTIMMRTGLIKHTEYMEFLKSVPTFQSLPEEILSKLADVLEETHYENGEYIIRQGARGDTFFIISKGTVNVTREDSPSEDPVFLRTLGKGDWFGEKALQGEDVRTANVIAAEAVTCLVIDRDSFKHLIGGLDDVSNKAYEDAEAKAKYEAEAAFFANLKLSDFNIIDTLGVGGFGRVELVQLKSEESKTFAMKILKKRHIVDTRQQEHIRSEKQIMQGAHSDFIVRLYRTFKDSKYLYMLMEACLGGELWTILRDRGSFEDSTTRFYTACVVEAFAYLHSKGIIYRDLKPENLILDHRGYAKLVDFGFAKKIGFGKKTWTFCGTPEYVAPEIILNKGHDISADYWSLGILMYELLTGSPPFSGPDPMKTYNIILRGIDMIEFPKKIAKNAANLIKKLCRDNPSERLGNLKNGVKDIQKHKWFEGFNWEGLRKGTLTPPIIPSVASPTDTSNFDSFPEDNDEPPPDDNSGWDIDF
The note with it: at 0.1 µM.

In assay [15] the target is T5, cGMP-dependent protein kinase 1 (Homo sapiens). Conditions: at 1 µM.
The target of assay [16] is T6, cGMP-dependent protein kinase 2 (Homo sapiens) (UniProt Q13237).
T6 sequence (whole entry): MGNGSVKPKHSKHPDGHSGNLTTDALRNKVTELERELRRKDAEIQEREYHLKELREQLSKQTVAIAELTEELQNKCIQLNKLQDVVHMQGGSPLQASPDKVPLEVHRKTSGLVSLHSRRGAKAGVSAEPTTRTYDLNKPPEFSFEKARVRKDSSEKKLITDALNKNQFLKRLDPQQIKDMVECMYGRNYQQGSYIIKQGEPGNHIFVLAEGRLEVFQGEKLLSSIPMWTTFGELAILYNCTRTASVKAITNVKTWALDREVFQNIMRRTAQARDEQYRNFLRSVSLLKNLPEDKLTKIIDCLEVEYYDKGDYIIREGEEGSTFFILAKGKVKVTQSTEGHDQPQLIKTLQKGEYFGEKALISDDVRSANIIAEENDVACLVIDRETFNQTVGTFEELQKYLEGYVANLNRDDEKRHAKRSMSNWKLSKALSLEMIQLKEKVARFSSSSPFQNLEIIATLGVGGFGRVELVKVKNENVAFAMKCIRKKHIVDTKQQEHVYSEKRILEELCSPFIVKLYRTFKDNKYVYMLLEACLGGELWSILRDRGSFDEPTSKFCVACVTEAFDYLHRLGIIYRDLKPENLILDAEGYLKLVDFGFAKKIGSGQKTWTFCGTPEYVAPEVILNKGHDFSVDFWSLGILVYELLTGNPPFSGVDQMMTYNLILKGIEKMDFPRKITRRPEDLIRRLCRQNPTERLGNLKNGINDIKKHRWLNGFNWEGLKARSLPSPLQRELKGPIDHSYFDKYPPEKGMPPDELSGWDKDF
The note with it: at 0.1 µM.

Assay [17] has as its target T6, cGMP-dependent protein kinase 2 (Homo sapiens). The note with it: at 1 µM.
Assay [18] has as its target T7, cAMP-dependent protein kinase catalytic subunit PRKX (Homo sapiens) (UniProt P51817).
T7 sequence (whole entry): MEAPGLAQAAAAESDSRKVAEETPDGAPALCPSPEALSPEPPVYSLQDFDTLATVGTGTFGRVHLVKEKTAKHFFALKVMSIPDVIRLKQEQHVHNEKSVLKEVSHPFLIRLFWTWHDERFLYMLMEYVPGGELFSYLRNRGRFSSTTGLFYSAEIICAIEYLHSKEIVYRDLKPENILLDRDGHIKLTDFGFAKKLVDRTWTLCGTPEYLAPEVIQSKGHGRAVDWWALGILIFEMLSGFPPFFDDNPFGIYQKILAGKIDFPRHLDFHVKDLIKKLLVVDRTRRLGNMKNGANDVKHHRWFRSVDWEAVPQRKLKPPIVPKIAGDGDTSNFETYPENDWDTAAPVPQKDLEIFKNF
The note with it: at 0.1 µM.

The target in assay [19] is T7, cAMP-dependent protein kinase catalytic subunit PRKX (Homo sapiens). The note with it: at 1 µM.
In assay [20] the target is Rho-associated protein kinase 1 (Homo sapiens) (UniProt Q13464). Conditions: at 0.1 µM.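 Further: values are mean percent inhibition of ROCK1.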
Chain of Rho-associated protein kinase 1 (Homo sapiens) (Q13464 2-1354 limits assumed): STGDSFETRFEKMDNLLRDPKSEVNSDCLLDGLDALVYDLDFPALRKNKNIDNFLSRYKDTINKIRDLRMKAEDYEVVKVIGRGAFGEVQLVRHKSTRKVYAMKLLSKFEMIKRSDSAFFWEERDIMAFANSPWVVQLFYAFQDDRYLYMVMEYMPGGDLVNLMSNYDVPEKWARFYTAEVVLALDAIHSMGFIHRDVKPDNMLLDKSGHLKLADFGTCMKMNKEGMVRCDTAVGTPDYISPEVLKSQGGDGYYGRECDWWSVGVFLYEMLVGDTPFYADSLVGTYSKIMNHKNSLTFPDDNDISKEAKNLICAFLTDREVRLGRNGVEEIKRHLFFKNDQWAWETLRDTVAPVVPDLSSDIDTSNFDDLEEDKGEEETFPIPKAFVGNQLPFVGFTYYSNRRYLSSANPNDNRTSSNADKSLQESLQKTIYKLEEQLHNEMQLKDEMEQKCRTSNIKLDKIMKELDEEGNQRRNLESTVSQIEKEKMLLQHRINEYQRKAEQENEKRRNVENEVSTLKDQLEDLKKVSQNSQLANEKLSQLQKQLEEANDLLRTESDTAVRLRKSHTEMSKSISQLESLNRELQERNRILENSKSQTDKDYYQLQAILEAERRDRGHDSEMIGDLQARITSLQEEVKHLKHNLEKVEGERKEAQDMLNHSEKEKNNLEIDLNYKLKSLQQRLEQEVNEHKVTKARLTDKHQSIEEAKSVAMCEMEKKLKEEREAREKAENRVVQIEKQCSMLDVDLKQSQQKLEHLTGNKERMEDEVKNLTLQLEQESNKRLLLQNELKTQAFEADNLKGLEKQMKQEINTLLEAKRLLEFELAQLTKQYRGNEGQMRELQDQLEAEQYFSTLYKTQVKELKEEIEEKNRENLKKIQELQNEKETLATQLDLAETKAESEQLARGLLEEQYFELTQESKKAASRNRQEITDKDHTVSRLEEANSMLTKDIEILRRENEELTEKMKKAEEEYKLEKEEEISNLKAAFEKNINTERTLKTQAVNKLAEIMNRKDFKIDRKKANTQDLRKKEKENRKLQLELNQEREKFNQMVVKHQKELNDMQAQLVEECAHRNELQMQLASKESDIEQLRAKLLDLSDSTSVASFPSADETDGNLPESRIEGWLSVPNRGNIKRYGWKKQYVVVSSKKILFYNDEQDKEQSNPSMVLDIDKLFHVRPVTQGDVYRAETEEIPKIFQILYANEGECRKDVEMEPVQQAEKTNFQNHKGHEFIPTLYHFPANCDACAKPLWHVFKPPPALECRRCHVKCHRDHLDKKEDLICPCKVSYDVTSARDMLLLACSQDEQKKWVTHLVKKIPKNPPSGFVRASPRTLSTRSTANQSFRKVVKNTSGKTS

For orientation: inhibition means the drop in the measured response relative to a control, in per cent. In the case of `COc1cc(N2CCN(C(C)C)CC2)ccc1Nc1nc(Nc2cccc3ncccc23)c2cc[nH]c2n1`, the inhibition was 0.74% in [1]; -0.08% in assay [2]; 0.58% in [3]; -0.84% in [4]; -1.07% in [5]; -0.21% in assay [6]. The inhibition in assay [7] was 0.45%; in assay [8], -0.17%; in [9], 3.6%; in [10], 0.68%; in assay [11], 4.37%; in assay [12], -0.78%. The inhibition in assay [13] was 4.56%; in [14], -1.01%; in assay [15], 2.36%; in assay [16], 0.84%; in assay [17] it was 0.42%; in assay [18], 0.02%. In addition, the inhibition in assay [19] was -0.18%; in [20], 0.12%.

In the case of `CN(C)CCNC(=O)Nc1ccc(N(C)c2ccnc(Nc3ccc(CS(C)(=O)=O)cc3)n2)cc1`, the inhibition came out at 3.46% in assay [1]; 1.77% in assay [2]; 4.15% in assay [3]; 2.29% in assay [4]; 2.96% in assay [5]; 0.79% in assay [6]. Also, the inhibition amounted to 0.59% in [7]; 3.85% in [8]; 7.28% in assay [9]; 3.75% in assay [10]; 6.51% in assay [11]; 4.97% in assay [12]. In addition, the inhibition in assay [13] amounted to 5.75%; in assay [14] it was 3.82%; in assay [15] it was 4.38%; in [16], 1.71%; in [17], 3.5%; in assay [18] it was 0.73%. The inhibition in assay [19] stood at 0.09%; in assay [20] it was 3.43%.

The record behind these values is ChEMBL document CHEMBL1961873, “Compounds: GSK PKIS; Assays: Nanosyn kinase panel” (2012).
